Screens as filed in PubChem BioAssay.
The list is not random: actives were taken first. Their share in the collection is about 6.7%.
PINK1 expr mod: A Quantitative High throughput Screen to Identify Chemical Modulators of PINK1 Expression | PINK1 immunofluorescence, high-content cytometry, 24 h | Potency, µM (series often up to 76.6 µM), hits mostly activators | hit rate 0.2% among 410,000; active means well fitted activation curve with a large enough effect; inconclusive means small, poorly fitted or top-dose-only effect; cell line not stated here; further: nearly all actives have a fitted effect of over 65% in size
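PINK1 protein, normally rapidly degraded, was detected by immunofluorescence after 24 hour compound treatment of a stable cell line. Titration data (5 concentrations) came from laser-scanning cytometry, with CCCP-treated wells as controls.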
KB-V1 MDR tox: qHTS assay for MDR1-selective chemotherapeutics: Primary screen using the drug-selected MDR subline cells KB-V1; Potency, µM (titrated, usually from 46.1 µM), hits mostly cytotoxic; KB-V1 MDR cells viability, CellTiter-Glo, 72 h; hit rate 3.4% among 400,000; AID 1347076, 2019; further: nearly all actives have a fitted effect of over 60% in size
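Following 72 h at 37 degrees C with compound, KB-V1 cell viability was read by CellTiter-Glo luminescence, medium being phenol-red-free DMEM plus 10% FBS; concentration-response parameters came from normalized, curve-fitted qHTS data.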
KB-3-1 cytotox: qHTS assay for MDR1-selective chemotherapeutics: Primary screen using the parental adenocarcinoma cell KB-3-1 | Potency, µM (doses to about 46.1 µM), actives largely listed as cytotoxic | KB-3-1 viability, CellTiter-Glo ATP luminescence, 72 h | hit rate 1.4% among 400,000; further: nearly all actives have a fitted effect of over 60% in size
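Parental KB-3-1 adenocarcinoma cells in phenol-red-free DMEM with 10% FBS were pin-treated with compounds at several concentrations, incubated 72 h at 37 °C, and viability read by CellTiter-Glo luminescence; concentration-effect curves were fitted after normalization.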
SW480 rereplic: A quantitative high throughput screen for small molecules that induce DNA re-replication in SW480 colon adenocarcinoma cells. SW480 DNA re-replication, Hoechst DNA content imaging, 48 h. Potency, µM (doses to about 46.1 µM), actives largely listed as activators. hit rate 1.8% among 340,000; further: nearly all actives have a fitted effect of over 55% in size
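Readout is total intensity of Hoechst-stained nuclei, excited at 405 nm and collected at 500-530 nm. Compound treatment lasted 48 hr at 37 C in 5% CO2 before staining.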
MCF10A rerep: A quantitative high throughput screen for small molecules that induce DNA re-replication in MCF 10a normal breast cells; MCF 10A DNA re-replication, Hoechst nuclear intensity, 48 h; Potency, µM (top dose mostly 46.1 µM), hits mostly activators; hit rate 2.9% among 350,000; further: nearly all actives have a fitted effect of over 50% in size
Numbers stand for hits; - = inactive; ? = inconclusive; . = not tested or not shown; [ ] = another dose, or the depositor's remark. Unless noted, the call rests on the fitted dose curve; in most records, active means well fitted curve in the direction sought with a large enough effect; inconclusive means small, poorly fitted or top-dose-only effect, or another doubt; inactive means no such curve, though single readings can be large; an effect the other way counts as inactive or inconclusive.

SMILES	PINK1 expr mod	KB-V1 MDR tox	KB-3-1 cytotox	SW480 rereplic	MCF10A rerep
O=C(Nc1ccc(F)cc1)c1cnc(-c2ccccc2)nc1-c1ccccc1	?	?	-	?	-
Cc1ccc(S(=O)(=O)Nc2ncnc3sc(C)c(C)c23)cc1	-	3.7µM	?	-	?
O=C1OC(/C(=C\Nc2ccc(F)cc2F)[N+](=O)[O-])c2ccccc21 (configuration not stated)	-	-	-	-	-
COc1ccc(CCNC(=O)C(=O)NCc2ccccc2)cc1OC	-	?	21µM	18µM	?
CCOC(=O)[C@]12CCC=C1N(Cc1ccc(Cl)cc1Cl)C(=O)[C@H](CC(=O)NCc1ccccc1)C2	-	?	-	.	.
O=C(Nc1ccc(Cl)cc1C(F)(F)F)C(Sc1nnc(-c2cccs2)o1)c1ccccc1 (configuration not stated)	?	14.6µM	?	.	1.64µM
Cc1ccc(S(=O)(=O)N2CCOCC2)cc1C(=O)N1CCN(c2ccc(C(F)(F)F)cn2)CC1	-	-	-	-	?
Cn1c(SCc2ccc(F)cc2Cl)nc2ccccc2c1=O	-	?	?	-	?
O=C(CCN1CCC(c2ccccc2)C1)c1ccc2c(c1)OCCO2 (configuration not stated)	-	-	-	?	13.3µM
COc1ccc(OC)c(/C=N/Nc2nncn2/N=C/c2cc(OC)ccc2OC)c1	-	?	20.6µM	?	23.1µM
O=C(Nc1nc2c(s1)CCCC2)c1cccs1	-	?	?	-	-
CCCCC(O)(c1ccc(CC)cc1)C(CN1CCOCC1)c1ccccc1 (configuration not stated)	-	-	16.4µM	?	?
Cc1cccc(NC(=O)c2cccc(S(=O)(=O)N(C)c3ccccc3)c2)n1	-	7.3µM	-	-	-
CC(=O)Nc1ccc(S(=O)(=O)N(C)CC(=O)OCC(=O)N2CCCCCC2)cc1	-	-	-	-	-
O=C(N/N=C/c1ccc(N2CCOCC2)o1)c1cccc(C(F)(F)F)c1	-	-	-	?	21µM
CCNC(=S)N(CCc1ccc(S(N)(=O)=O)cc1)C1CC(=O)N(c2ccccc2)C1=O (configuration not stated)	?	-	?	?	-
COC(=O)c1c(OCc2ccccn2)cc(=O)n2c1CCN(C(=O)c1cc(C(C)C)nn1C)CC2	-	.	.	.	.
CCOC(=O)N1CCC(n2c(SCC(=O)OCc3ccccc3)nc3ccsc3c2=O)CC1	-	-	-	-	-
COc1ccc([C@@H]2[C@@H]3C(=O)N(C(C)(C)C)C(=O)[C@@H]3[C@]3(Cc4ccc(Cl)cc4)C(=O)N(c4cccc(C)c4)C(=O)N23)cc1	-	-	-	-	-
O=C(c1cnn(-c2cccc(F)c2)c1-n1cccc1)N1CCN(c2ccccc2F)CC1	-	-	-	.	.
c1ccc2oc(SCc3cn4ccccc4n3)nc2c1	-	?	-	-	-
O=C1NC(=Nc2ccc(O)cc2)S/C1=C\C=C\c1ccco1	-	2.31µM	3.26µM	?	?
O=C(N/N=C/c1cccc2nccnc12)c1ccccc1O	-	-	?	14.6µM	?
Cn1c(=O)c2c(nc(NCCO)n2CCCc2ccccc2)n(C)c1=O	-	-	-	-	-
Nc1ccc[n+](CC(=O)c2ccc(F)cc2)c1	-	-	?	.	.
SMILES	PINK1 expr mod	KB-V1 MDR tox	KB-3-1 cytotox	SW480 rereplic	MCF10A rerep
Cc1ccc(S(=O)(=O)NC(=O)C2(C)CCN2C(=O)CCc2ccc(Cl)cc2Cl)cc1 (configuration not stated)	-	-	-	.	.
Cc1cc(C)cc(OCc2nc3ncc(Br)cc3[nH]2)c1	-	1µM	1.3µM	5.2µM	?
Cc1ccc(-c2nn3c(-c4ccccc4)nnc3c3ccccc23)cc1	-	.	.	.	.
CS(=O)(=O)N1CCC2(CCCN(C(=O)Nc3ccccc3)C2)CC1	-	.	.	.	.
CC1(C)CC(=O)C(C2C3=C(CC(C)(C)CC3=O)Oc3c(Br)cc(Br)cc32)=C(O)C1 (configuration not stated)	22.4µM	?	?	-	-
Cc1c(C(=O)N2CCN(S(C)(=O)=O)CC2)oc2ccccc12	-	-	-	-	-
CCCNC(=O)C1(C)CCCN(Cc2ccc3c(c2)OCO3)C1 (configuration not stated)	-	-	-	.	.
Clc1cccc(-c2ccc3ncnc(NCc4cccs4)c3c2)c1	?	-	-	-[9.22 µM]	?
CCCCn1c(N)c(N(CCOC)C(=O)c2cc(S(=O)(=O)N3CCOCC3)ccc2Cl)c(=O)[nH]c1=O	-	-	-	-	-
COC(=O)CSc1nc2c(c(-c3ccc(O)cc3)c1C#N)CCCC2	-	-	-	?	18.4µM
Cc1c(C)n(CC(O)CSc2ccccc2)c2ccccc12 (configuration not stated)	-	-	-	.	.
CCOc1ccc(NC(=O)CN(C)C(=O)c2ccc(OCC(=O)N3CCOCC3)c(OC)c2)cc1OCC	-	-	-	-	-
Cc1ccc(C(O)(C(=O)NN(C(=O)c2ccccc2)c2ccccc2)c2ccc(C)cc2)cc1	-	-	-	?	-
COc1ccc(N(Cc2ccccc2)C(=O)c2ccccc2[N+](=O)[O-])cc1	-	14.6µM	?	-	-
COc1ccc(C(=O)N2CCC(C(=O)c3ccc(F)cc3)CC2)cc1	-	?	-	-	-
CC(C)Cn1c(N)c(C(=O)COC(=O)c2ccccc2F)c(=O)n(C)c1=O	-	-	-	-	-
COc1cc(OC)c(C(=O)OCC(=O)NC23CC4CC(CC(C4)C2)C3)cc1OC	-	8.2µM	-	-	-
COc1ccc(CNCCC(c2ccccc2)c2ccc3c(c2)OCO3)cc1 (configuration not stated)	?	?	?	?	18.4µM
O=C(CN1CCN(c2ccccc2Cl)CC1)NC1CCCc2ccccc21 (configuration not stated)	-	9.2µM	?	?	-
COc1cc(=O)n2c(c1C(=O)N(C)Cc1cscn1)CCN(Cc1c(C)[nH]c3ccccc13)CC2	-	.	.	.	.
CC(=O)/C=C/c1ccccc1Oc1c(F)c(F)nc(F)c1F	?	-	?	18.4µM	23.1µM
CN(C)C1CN(Cc2cn(Cc3ccc(Cl)cc3)nn2)S(=O)(=O)C1 (configuration not stated)	-	-	-	.	.
O=C(NCC(F)(F)F)c1csc([C@@H]2O[C@H](CO)[C@H](O)[C@H](O)[C@H]2O)n1	-	-	-	.	.
